# From PubChem
# A selection: hits, their analogues and other compounds. The true share with any hit is near 3.9%.
# HT1080 IDH1KD tx: toxicity to HT-1080 IDH1 knockdown cells (counter line) | HT-1080 IDH1 knockdown viability, ATP luminescence, 48 h | Potency, µM (titrated, usually from 46.1 µM), without a hit: top-dose activity, negative = toxicity, usual class: cytotoxic | AID 686971 | hit rate 2% among 360,000;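 also: 0% = DMSO wells and -100% = cell-free medium wells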
#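 CellTiter-Glo luminescence after 48 h compound exposure at 37 degrees C of IDH1-knockdown HT-1080 cells in 5% FBS RPMI. %Activity scaled between DMSO wells and cell-free media wells, with curves fitted and assigned curve classes.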
# ATXN2 expr inh: inhibitors of ATXN2 expression. hit rate 0.72% among 360,000. HEK-293 ATXN2-luciferase reporter, luminescence, 24 h. AID 1745845. Potency, µM (series often up to 57 µM), without a hit: at the highest dose activity change, negative = inhibition, actives largely listed as inhibitors; also: % is scaled to controls: 0 for no effect and ±100 for the full control effect; nearly all actives have a fitted effect of over 55% in size
#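 ATXN2-luciferase reporter cells (luciferase flanked by upstream and downstream ATXN2 gene portions) were treated 24 h at 37 °C with compounds at up to 57 uM. SteadyGlo luminescence gave expression; GF-AFC fluorescence gave viability.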
# HepG2 tox: kills HepG2 cells in TGF-b inhibitor counter-screen | hit rate 0.76% among 410,000 | Potency, µM (series often up to 46.1 µM), without a hit: at the highest dose activity change, negative = cytotoxicity, most hits filed as cytotoxic | HepG2 CAGA-GFP viability, ATP luminescence, 18 h | AID 588856
#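 HepG2 CAGA-GFP cells (1000/well, DMEM with 1% FBS) received compound, then TGF-beta at 500 pg/mL final, and were incubated 18 hours at 37 degrees C. Viability was read by CellTiter-Glo luminescence. Media-only wells were set as complete cell-killing and DMSO as no toxicity.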
# S2 tox: cell viability loss in ATXN counter-screen; S2 cells (HEK-293 line with an ATXN2-luciferase reporter) viability, CellTiter-Fluor protease fluorescence, 24 h; Potency, µM (doses to about 56.7 µM), hits mostly cytotoxic; hit rate 0.49% among 400,000; also: nearly all actives have a fitted effect of over 40% in size
# TGFb inhibitor: TGF-b pathway inhibition; HepG2 CAGA-GFP TGF-b/SMAD3 reporter, GFP fluorescence, 18 h; TGF-beta stimulated, 500 pg/mL final; Potency, µM (doses to about 46.1 µM), for the others: top-dose activity, negative = inhibition, usual class: inhibitors; hit rate 1.2% among 410,000; also: % is scaled to controls: 0 for no effect and ±100 for the full control effect; nearly all actives have a fitted effect of over 65% in size
#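 TGF-beta reporter screen: HEPG2 CAGA-GFP, 1% FBS, 500 pg/mL TGF-beta final, 18 h; per-cell GFP summed per well; curves fitted and categorized by class.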
# HT1080-NT tox: kills 2HG-producing HT-1080-NT fibrosarcoma cells; Potency, µM (titrated, usually from 46.1 µM), for the others: at the highest dose activity, negative = less viability, usual class: cytotoxic; HT-1080-NT fibrosarcoma viability, CellTiter-Glo ATP luminescence, 48 h; AID 686970; hit rate 1.6% among 360,000;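 also: NT is the 2HG producing partner of a matched IDH1 knockdown line; 0% = DMSO-treated cells and -100% = media-only wells without cells; nearly all actives have a fitted effect of over 55% in size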
#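 A 48-hour cytotoxicity screen used HT-1080-NT cells plated 2 hours before compound delivery. ATP-based CellTiter-Glo luminescence measured viability, normalized to DMSO and no-cell controls.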
# Starred values were filed as active, the others as inactive; i = inactive; u = inconclusive; x = not tested or not shown; [ ] = another dose, or the depositor's remark. Calls follow the shape of the dose curve; as a rule, active = well fitted curve in the direction sought with a large enough effect; inconclusive = small, poorly fitted or top-dose-only effect, or another doubt; inactive = no such curve, though single readings can be large; an effect the other way counts as inactive or inconclusive. Potency is read from the fitted curve at half-maximal effect.
SMILES,HT1080 IDH1KD tx,ATXN2 expr inh,HepG2 tox,S2 tox,TGFb inhibitor,HT1080-NT tox
CC(C)C[C@@H](CN1CCCC1CN1C(=S)NC[C@@H]1Cc1ccccc1)N1C[C@H](Cc2ccc(O)cc2)N(CCc2ccccc2)C1=S (stereo not given in full),-1.0%,-34.8%,x,u,x,u
Cc1cccn2c(=O)c3cc(C(=O)NCc4ccco4)c(=N)n(CCc4ccccc4)c3nc12,-6.8%,-17.1%,-38.6%,i,-0.6%,-22.3%
Cc1sc2nc(CSc3ccccc3)nc(N3CCC(C(N)=O)CC3)c2c1C,6.6%,x,-3.8%,u,u,0.1%
CC(=O)O[C@H]1[C@@H](O)[C@H](O)[C@H](Oc2c(O)c(C)c3c4c2[C@@H](C)CC[C@@H]4[C@@H](C)C[C@H]3C=C(C)C)O[C@H]1C,u,u,-113.7%,u,11.2µM*,u
COc1cccc(C2=CC(c3cccc(OC)c3OC(F)F)n3nnnc3N2)c1 (stereo not given),-21.3%,1.8%,-2.7%,i,-5.1%,-3.8%
CN(C)C1(CNC(=O)COc2ccc(C(C)(C)C)cc2)CCCCC1,x,-0.2%,-25.3%,i,7.3%,x
CCn1cc(Cl)c(C(=O)N2N=C(c3ccc4ccccc4c3)CC2c2ccccc2O)n1 (stereo not given),u,17.8µM*,-44.7%,u,7.08µM*,u
O=C1C(Cc2ccccc2)Nc2ncnc(N3CCCCC3)c2N1Cc1ccccc1 (stereo not given),-8.6%,-5.2%,-8.8%,i,-1.1%,-3.3%
CCCCCCCCCn1c2c(c(=N)c3c1CCC3)CCCC2,4.61µM*,u,-98.5%,u,6.31µM*,7.31µM*
CN(Cc1ccccc1)/[N+]([O-])=N/Oc1ccc([N+](=O)[O-])cc1[N+](=O)[O-],x,x,-95.0%,x,u,x
S=C(NCCc1ccccc1)NCc1cccc(Cl)c1,-15.0%,1.1%,-44.2%,i,12.6µM*,-26.5%
COc1cc(OC)cc(C(=O)N/N=C/c2ccc(OC)c(COc3ccc4ccccc4c3)c2)c1,20.6µM*,-15.8%,-3.1%,i,-28.5%,u
C=CCc1cccc(/C=N/NC(=O)c2ccccc2Br)c1O,u,u,-26.8%,i,u,u
COc1ccccc1N1CCN(c2ncnc3n[nH]c(Br)c23)CC1,18.4µM*,-28.8%,x,u,x,u
COc1ccc(/C=C2\SC(=S)N(CCCC(=O)N3CCN(C)CC3)C2=O)cc1,16.4µM*,u,-51.4%,u,u,25.9µM*
O=C(O)c1cccc(COc2ccc3c(c2)CCC3)c1,-3.3%,u,-13.4%,i,-1.1%,-9.8%
CS/C(=N\S(=O)(=O)c1ccc(F)cc1)c1ccccc1,x,x,0.1%,x,59.9%,x
CC1=C(C(=O)OC2CCCC2)C(c2ccc(Cl)cc2)CC(=O)N1 (stereo not given),x,-17.4%,-7.3%,i,-11.4%,x
C=CCS/C(N)=N\N=C\c1c(O)ccc2ccccc12,1.8%,19.4%,-78.1%,i,7.94µM*,-5.8%
CC(=O)N1CCN(c2ncnc3sc(-c4ccccc4)cc23)CC1,-9.5%,-22.4%,-10.5%,i,8.3%,0.0%
COc1ccc(C(=O)N2CC(=O)Nc3ccc(F)cc3C2c2ccc(F)cc2)c(OC)c1 (stereo not given),x,-0.5%,7.8%,u,-0.4%,x
O=Cc1ccccc1OCCOc1ccccc1C=O,7.08µM*,0.0%,-24.0%,u,u,10µM*
CCOc1ccc(NC(=O)Nc2cc(OCC(F)(F)F)cc(OCC(F)(F)F)c2)cc1,u,-15.8%,-16.2%,i,-15.8%,-1.7%
O=C(Nc1cccc(-c2cccc(Cl)c2)c1)C1CCN(CC2CCOC2)CC1 (stereo not given),u,-23.3%,-89.9%,i,u,18.4µM*
CC(=O)N1N=C(c2ccc(C)o2)CC1c1ccc(Br)cc1 (stereo not given),-18.8%,60.5%,-10.4%,i,-1.9%,-16.6%[9.24 µM]
SMILES,HT1080 IDH1KD tx,ATXN2 expr inh,HepG2 tox,S2 tox,TGFb inhibitor,HT1080-NT tox
CC(C)n1cnc2c(Nc3cccc(F)c3)nc(NCCO)nc21,-28.5%,-6.5%,-28.9%,i,-4.5%,-20.4%
O=C1OCCN1C(=O)[C@H]1[C@H](c2ccc(Cl)cc2)C(c2ccc(F)cc2)=NN1c1ccc(Br)cc1,u,-10.5%,-31.3%,x,-90.8%,-27.2%
O=C(Nc1ccc(-c2nc3cc(NC(=O)c4cccs4)ccc3o2)cc1)c1cccs1,7.4%,10µM*,2.3%,15.8µM*,3.1%,7.3%
O=C(Cc1ccccc1)NNC(=O)Nc1cccc(Cl)c1,0.3%,0.8%,2.2%,i,14.5%,-13.5%
CC1CCCCN1S(=O)(=O)c1ccc(C(=O)N(CCCN(C)C)c2nc3ccc(Br)cc3s2)cc1 (stereo not given),u,u,-95.9%,x,u,18.4µM*
O=C(NCCc1csc(-c2cccnc2)n1)c1ccc(F)c(F)c1,x,-17.6%,-23.3%,i,0.5%,x
COC(=O)CCC(=O)NC(=S)Nc1sc(C)c(C)c1C(N)=O,0.326µM*,-4.1%,-35.7%,u,11.2µM*,u
COc1ccccc1CNC(=O)Nc1nc(C(N)CCc2ccccc2)cs1 (stereo not given),18.4µM*,u,12.6µM*,x,u,u
COc1ccccc1N1CCN(S(=O)(=O)c2c(C)sc3ncn(CC(=O)Nc4ccc(C(C)C)cc4)c(=O)c23)CC1,x,5.6%,3.0%,i,2.3%,x
CC(CCc1ccccc1)NC(=O)c1ccc(C(=O)NC(C)CCc2ccccc2)cc1 (stereo not given),u,6.31µM*,-20.3%,u,-6.6%,u
Cc1ccccc1OCC(=O)N/N=C/c1cn(C)c2ccccc12,-0.2%,-9.6%,-16.9%,u,-7.4%,-0.4%
Cc1cc(O)c(-c2cc(C(=O)Nc3ccc(S(=O)(=O)N4CCOCC4)cc3)[nH]n2)cc1C,10µM*,u,-41.7%,i,u,14.1µM*
Cc1ccc(C(=O)c2cc([N+](=O)[O-])ccc2N2CCCCC2)cc1C,1.46µM*,-25.8%,5.7%,u,u,1.64µM*
CC1CCc2c(sc3nc(C4CC4)nc(N4CCN(C(=O)c5ccco5)CC4)c23)C1 (stereo not given),23.1µM*,u,10µM*,u,u,u
COc1ccc(/C=N/NC(=O)c2ccc(O)cc2)cc1CN1CCCc2ccccc21,u,1.7%,-8.8%,i,12.6µM*,u
CCOc1ccc2[nH]c3c(NCCc4ccc(OC)c(OC)c4)ncnc3c2c1,u,17.8µM*,-59.8%,u,-11.5%,u
FC(F)(F)c1ccc(Cl)c(NC(=S)N/N=C/c2ccccc2C(F)(F)F)c1,-1.2%,0.0%,-71.9%,i,0.0%,1.1%
CCCCNC(=O)c1sc2ncnc(NCC3CCCO3)c2c1C (stereo not given),x,x,x,i,x,x
O=C(Nc1cccc(C(F)(F)F)c1)C1CCCN(S(=O)(=O)c2cccc3nsnc23)C1 (stereo not given),x,-12.1%,-17.3%,i,6.31µM*,x
